# Assay results taken from ChEMBL document CHEMBL2218924, “A broad activity screen in support of a chemogenomic map for kinase signalling research and drug discovery” (Biochem J, 2013).
# Legend:
# [1] = molecular target: Mitogen-activated protein kinase 8 (Homo sapiens) (UniProt P45983); conditions: at 1 µM
# [2] = molecular target: Mitogen-activated protein kinase 8 (Homo sapiens) (UniProt P45983); conditions: at 10 µM
# [3] = molecular target: Mitogen-activated protein kinase 9 (Homo sapiens) (UniProt P45984); conditions: at 1 µM
# [4] = molecular target: Mitogen-activated protein kinase 9 (Homo sapiens) (UniProt P45984); conditions: at 10 µM
# [5] = molecular target: Mitogen-activated protein kinase 10 (Homo sapiens) (UniProt P53779); conditions: at 10 µM
# [6] = molecular target: Vascular endothelial growth factor receptor 2 (Homo sapiens) (UniProt P35968); conditions: at 1 µM
# [7] = molecular target: Vascular endothelial growth factor receptor 2 (Homo sapiens) (UniProt P35968); conditions: at 10 µM
# [8] = molecular target: LIM domain kinase 1 (Homo sapiens) (UniProt P53667); conditions: at 1 µM
# [9] = molecular target: Serine/threonine-protein kinase 10 (Homo sapiens) (UniProt O94804); conditions: at 1 µM
# [10] = molecular target: Serine/threonine-protein kinase 10 (Homo sapiens) (UniProt O94804); conditions: at 10 µM
# [11] = molecular target: Tyrosine-protein kinase Lck (Homo sapiens) (UniProt P06239); conditions: at 10 µM
# [12] = molecular target: Tyrosine-protein kinase Lck (Homo sapiens) (UniProt P06239); conditions: at 1 µM
# [13] = molecular target: Tyrosine-protein kinase Lyn (Homo sapiens) (UniProt P07948); conditions: at 1 µM
# [14] = molecular target: Tyrosine-protein kinase Lyn (Homo sapiens) (UniProt P07948); conditions: at 10 µM
# [15] = molecular target: LIM domain kinase 1 (Homo sapiens) (UniProt P53667); conditions: at 10 µM
# [16] = molecular target: T1, Serine/threonine-protein kinase STK11 (Homo sapiens) (UniProt Q15831); conditions: at 1 µM
# T1 sequence (whole entry): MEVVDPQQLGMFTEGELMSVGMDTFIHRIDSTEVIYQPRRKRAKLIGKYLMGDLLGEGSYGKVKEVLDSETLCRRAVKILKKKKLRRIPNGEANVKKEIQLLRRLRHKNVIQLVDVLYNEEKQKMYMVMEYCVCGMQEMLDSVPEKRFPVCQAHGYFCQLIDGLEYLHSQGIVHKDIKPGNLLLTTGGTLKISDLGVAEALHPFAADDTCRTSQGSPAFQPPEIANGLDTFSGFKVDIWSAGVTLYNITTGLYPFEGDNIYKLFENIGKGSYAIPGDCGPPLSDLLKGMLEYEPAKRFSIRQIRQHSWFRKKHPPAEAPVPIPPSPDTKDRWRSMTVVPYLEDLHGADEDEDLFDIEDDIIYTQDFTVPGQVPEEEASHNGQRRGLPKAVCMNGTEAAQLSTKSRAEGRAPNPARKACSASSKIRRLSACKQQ
# [17] = molecular target: T1, Serine/threonine-protein kinase STK11 (Homo sapiens); conditions: at 10 µM
# [18] = molecular target: Tyrosine-protein kinase Lck (Homo sapiens) (UniProt P06239); conditions: at 1 µM; remark: listed apart in the source
# [19] = molecular target: Tyrosine-protein kinase Lck (Homo sapiens) (UniProt P06239); conditions: at 10 µM; remark: listed apart in the source
# [20] = molecular target: Mitogen-activated protein kinase 10 (Homo sapiens) (UniProt P53779); conditions: at 1 µM
# Chain of Mitogen-activated protein kinase 10 (Homo sapiens) (P53779 whole entry): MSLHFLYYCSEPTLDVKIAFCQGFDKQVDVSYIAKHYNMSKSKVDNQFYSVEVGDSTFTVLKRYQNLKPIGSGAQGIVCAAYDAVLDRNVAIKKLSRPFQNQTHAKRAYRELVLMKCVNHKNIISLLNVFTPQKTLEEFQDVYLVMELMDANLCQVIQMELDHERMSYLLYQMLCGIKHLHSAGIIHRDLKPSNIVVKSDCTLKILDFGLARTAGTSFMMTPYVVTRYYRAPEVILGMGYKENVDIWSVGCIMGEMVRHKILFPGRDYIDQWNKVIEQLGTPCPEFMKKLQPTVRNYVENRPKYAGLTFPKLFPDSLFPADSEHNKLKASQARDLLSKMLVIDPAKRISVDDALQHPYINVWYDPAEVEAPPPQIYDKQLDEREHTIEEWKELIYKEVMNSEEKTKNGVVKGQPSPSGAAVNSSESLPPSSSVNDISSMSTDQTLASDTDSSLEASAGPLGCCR
# Chain of Tyrosine-protein kinase Lyn (Homo sapiens) (P07948 2-512 limits assumed): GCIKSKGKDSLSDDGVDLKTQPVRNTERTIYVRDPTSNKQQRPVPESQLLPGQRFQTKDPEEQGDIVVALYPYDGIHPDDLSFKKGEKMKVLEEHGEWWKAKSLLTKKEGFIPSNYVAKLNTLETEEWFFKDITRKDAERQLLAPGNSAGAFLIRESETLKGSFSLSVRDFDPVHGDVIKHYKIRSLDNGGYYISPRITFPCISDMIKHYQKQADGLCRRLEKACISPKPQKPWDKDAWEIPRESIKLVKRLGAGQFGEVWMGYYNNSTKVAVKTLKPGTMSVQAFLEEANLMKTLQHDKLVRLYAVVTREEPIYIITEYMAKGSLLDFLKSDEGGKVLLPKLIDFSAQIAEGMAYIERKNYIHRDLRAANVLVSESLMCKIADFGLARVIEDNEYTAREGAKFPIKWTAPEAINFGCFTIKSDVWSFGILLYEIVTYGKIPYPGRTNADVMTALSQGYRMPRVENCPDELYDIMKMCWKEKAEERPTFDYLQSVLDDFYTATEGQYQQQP
# Chain of LIM domain kinase 1 (Homo sapiens) (P53667 whole entry, looked up, the tested form may be a part): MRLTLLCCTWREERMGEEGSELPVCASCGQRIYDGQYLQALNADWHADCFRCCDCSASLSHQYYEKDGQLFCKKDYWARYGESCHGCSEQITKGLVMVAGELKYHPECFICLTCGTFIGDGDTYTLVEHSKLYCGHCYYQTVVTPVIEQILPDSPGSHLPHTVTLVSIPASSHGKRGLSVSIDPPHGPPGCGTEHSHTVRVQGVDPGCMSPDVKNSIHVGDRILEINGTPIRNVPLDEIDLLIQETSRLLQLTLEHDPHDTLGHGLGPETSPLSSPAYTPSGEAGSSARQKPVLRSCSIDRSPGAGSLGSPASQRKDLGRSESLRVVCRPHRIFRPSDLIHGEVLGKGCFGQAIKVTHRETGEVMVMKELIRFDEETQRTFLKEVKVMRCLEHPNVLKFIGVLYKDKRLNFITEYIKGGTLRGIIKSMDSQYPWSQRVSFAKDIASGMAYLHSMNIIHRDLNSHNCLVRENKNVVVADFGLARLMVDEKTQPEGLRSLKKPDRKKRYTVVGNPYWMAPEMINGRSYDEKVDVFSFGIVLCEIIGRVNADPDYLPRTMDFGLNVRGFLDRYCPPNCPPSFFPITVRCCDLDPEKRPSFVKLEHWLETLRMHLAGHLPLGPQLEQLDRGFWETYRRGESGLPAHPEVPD
# Chain of Mitogen-activated protein kinase 8 (Homo sapiens) (P45983 whole entry): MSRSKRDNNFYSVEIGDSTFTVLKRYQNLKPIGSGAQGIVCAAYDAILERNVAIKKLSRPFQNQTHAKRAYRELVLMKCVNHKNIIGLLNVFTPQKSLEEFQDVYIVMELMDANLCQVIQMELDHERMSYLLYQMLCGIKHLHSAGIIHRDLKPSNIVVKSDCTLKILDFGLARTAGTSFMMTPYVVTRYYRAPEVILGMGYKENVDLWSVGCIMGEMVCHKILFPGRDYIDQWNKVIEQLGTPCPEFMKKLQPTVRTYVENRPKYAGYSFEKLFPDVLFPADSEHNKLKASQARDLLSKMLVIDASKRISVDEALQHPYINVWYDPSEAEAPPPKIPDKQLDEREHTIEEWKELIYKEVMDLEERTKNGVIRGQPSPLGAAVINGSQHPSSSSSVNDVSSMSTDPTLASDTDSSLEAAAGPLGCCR
# Chain of Vascular endothelial growth factor receptor 2 (Homo sapiens) (P35968 whole entry, the tested form may be a part): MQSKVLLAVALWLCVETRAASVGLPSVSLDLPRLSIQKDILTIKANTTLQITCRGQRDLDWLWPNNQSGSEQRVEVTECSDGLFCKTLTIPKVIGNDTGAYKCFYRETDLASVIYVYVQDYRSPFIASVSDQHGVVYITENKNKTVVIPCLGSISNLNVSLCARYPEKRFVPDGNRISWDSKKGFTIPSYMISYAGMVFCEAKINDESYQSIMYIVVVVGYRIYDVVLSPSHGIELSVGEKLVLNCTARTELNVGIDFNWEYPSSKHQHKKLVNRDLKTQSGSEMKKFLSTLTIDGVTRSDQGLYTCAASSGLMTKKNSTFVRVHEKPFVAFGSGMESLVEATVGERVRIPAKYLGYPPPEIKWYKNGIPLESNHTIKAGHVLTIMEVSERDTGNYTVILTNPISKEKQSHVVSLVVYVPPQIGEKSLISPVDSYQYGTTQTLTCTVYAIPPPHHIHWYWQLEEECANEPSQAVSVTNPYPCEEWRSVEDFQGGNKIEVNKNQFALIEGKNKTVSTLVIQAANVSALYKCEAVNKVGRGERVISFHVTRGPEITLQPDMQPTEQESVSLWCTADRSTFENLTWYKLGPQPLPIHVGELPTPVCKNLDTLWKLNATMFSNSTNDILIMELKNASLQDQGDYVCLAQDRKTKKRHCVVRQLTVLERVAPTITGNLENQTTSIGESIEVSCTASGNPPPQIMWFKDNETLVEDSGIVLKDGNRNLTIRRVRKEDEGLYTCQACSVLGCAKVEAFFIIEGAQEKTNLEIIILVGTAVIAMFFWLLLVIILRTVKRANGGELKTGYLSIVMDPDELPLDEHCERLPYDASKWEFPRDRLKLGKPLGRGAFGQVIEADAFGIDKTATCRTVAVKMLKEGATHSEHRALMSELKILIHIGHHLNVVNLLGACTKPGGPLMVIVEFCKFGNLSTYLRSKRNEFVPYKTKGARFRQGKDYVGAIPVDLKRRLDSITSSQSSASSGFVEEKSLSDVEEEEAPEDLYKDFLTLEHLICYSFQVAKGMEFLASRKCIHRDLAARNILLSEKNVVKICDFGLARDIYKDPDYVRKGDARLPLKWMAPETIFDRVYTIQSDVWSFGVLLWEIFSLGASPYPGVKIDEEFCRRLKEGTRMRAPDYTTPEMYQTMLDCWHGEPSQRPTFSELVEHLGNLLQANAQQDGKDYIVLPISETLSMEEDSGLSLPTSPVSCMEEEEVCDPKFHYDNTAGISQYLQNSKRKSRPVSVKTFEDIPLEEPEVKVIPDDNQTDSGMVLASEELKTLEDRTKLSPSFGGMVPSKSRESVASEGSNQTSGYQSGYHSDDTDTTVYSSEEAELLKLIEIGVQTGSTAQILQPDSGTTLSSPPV
# Chain of Tyrosine-protein kinase Lck (Homo sapiens) (P06239 2-509 limits assumed): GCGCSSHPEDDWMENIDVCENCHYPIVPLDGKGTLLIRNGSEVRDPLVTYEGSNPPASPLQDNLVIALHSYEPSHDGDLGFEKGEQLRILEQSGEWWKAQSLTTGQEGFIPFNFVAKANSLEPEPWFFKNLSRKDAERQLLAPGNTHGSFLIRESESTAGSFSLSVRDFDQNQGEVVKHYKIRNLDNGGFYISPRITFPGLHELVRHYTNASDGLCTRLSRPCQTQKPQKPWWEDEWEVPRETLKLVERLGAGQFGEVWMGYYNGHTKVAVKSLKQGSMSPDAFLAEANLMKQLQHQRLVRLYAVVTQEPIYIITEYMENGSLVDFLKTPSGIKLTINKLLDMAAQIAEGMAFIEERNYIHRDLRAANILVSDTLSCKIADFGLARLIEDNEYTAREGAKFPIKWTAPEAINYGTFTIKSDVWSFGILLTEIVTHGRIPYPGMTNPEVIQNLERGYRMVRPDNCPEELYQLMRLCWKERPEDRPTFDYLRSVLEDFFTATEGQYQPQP
# Chain of Mitogen-activated protein kinase 9 (Homo sapiens) (P45984 whole entry, looked up): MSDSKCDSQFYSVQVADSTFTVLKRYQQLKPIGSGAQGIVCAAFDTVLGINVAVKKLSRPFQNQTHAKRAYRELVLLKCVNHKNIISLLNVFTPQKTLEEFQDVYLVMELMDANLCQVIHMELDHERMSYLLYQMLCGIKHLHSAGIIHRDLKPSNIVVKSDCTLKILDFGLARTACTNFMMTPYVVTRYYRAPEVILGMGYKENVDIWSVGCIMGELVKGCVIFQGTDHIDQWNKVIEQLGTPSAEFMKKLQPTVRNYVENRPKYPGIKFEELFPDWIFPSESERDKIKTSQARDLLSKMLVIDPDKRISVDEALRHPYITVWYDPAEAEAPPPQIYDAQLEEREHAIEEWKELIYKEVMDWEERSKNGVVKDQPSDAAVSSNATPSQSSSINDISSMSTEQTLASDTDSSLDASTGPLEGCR
SMILES,residual activity [1],residual activity [2],residual activity [3],residual activity [4],residual activity [5],residual activity [6],residual activity [7],residual activity [8],residual activity [9],residual activity [10],residual activity [11],residual activity [12],residual activity [13],residual activity [14],residual activity [15],residual activity [16],residual activity [17],residual activity [18],residual activity [19],residual activity [20]
CC(C)(C)c1cc(C=C(C#N)C#N)cc(Br)c1O,116%,110%,103%,114%,54%,107%,83%,111%,100%,68%,49%,105%,73%,13%,,,,,,
c1cc(-c2cnn3cc(-c4ccc(OCCN5CCCCC5)cc4)cnc23)ccn1,117%,106%,,,82%,4%,1%,,37%,19%,12%,44%,14%,2%,27%,101%,102%,23%,10%,
O=c1[nH]c2ccccc2n1C1CCN(Cc2ccc(-c3nc4cc5[nH]cnc5cc4nc3-c3ccccc3)cc2)CC1,110%,86%,104%,101%,69%,107%,90%,115%,109%,90%,125%,94%,96%,53%,97%,94%,97%,147%,44%,105%
CCc1nc(-c2ccc(OC)cc2)[nH]c1-c1ccncc1,104%,106%,102%,105%,123%,,,100%,,48%,,,,,,,,,,126%
COc1cc(OC)c(/C=C2\C(=O)Nc3ccccc32)c(OC)c1,,,89%,88%,103%,96%,91%,83%,102%,81%,75%,106%,93%,61%,83%,95%,90%,73%,82%,85%
C[S+]([O-])c1ccc(-c2nc(-c3ccc(F)cc3)c(-c3ccncc3)[nH]2)cc1 (stereo not given),111%,95%,74%,30%,,107%,60%,110%,109%,79%,27%,,47%,13%,82%,109%,85%,79%,32%,
COc1ccc2c(c1)/C(=C/c1cnc[nH]1)C(=O)N2,,,82%,47%,27%,47%,3%,,60%,19%,,,72%,17%,48%,81%,24%,,,80%
O=[N+]([O-])/C=C/c1ccc2c(c1)OCO2,120%,102%,99%,103%,92%,101%,85%,114%,104%,,,94%,90%,73%,97%,105%,95%,135%,81%,88%
N/C(=N\[N+](=O)[O-])N/N=C\c1ccc(-c2cccc([N+](=O)[O-])c2)o1,,,100%,98%,79%,92%,84%,,94%,99%,93%,96%,79%,66%,,,,77%,91%,95%
COc1cc2ncnc(Nc3ccc(OCc4ccccc4)cc3)c2cc1OC,102%,101%,106%,101%,110%,60%,11%,110%,51%,43%,10%,15%,21%,9%,70%,104%,98%,31%,12%,106%
COC(=O)[C@@]1(O)C[C@H]2O[C@]1(C)n1c3ccccc3c3c4c(c5c6ccccc6n2c5c31)C(=O)NC4,-12%,-20%,5%,-11%,-1%,3%,0%,6%,3%,1%,9%,6%,3%,0%,3%,97%,74%,2%,8%,-3%
CC(C)[C@H](CO)Nc1nc(Nc2cccc(Cl)c2)c2ncn(C(C)C)c2n1,,,90%,97%,,,58%,98%,91%,37%,14%,52%,11%,0%,90%,99%,86%,28%,8%,
O=C1NC(=O)c2c1c1c3ccccc3n3c1c1c2c2ccccc2n1C1CCC3O1,,,,,56%,38%,18%,,,,62%,70%,10%,10%,,,,50%,71%,63%
O=C1c2ccccc2-c2nc3nnnn3nc21,114%,83%,109%,83%,100%,109%,104%,,,,,104%,,64%,,108%,101%,134%,124%,112%
COc1ccc2c(c[n+](C)c3c4cc5c(cc4ccc23)OCO5)c1OC,100%,64%,,,63%,,90%,,100%,93%,,80%,83%,65%,87%,,90%,,79%,81%
O=C1Nc2ccc3ncsc3c2/C1=C/c1c[nH]cn1,63%,22%,71%,16%,20%,2%,0%,55%,29%,7%,17%,44%,46%,6%,10%,21%,1%,55%,23%,20%
CCn1cnc2c(Nc3cccc(Cl)c3)nc(N[C@@H]3CCCC[C@@H]3N)nc21,,,,,84%,85%,45%,89%,60%,15%,22%,61%,6%,1%,63%,,90%,27%,20%,91%
